Bioassay records from PubChem BioAssay.
GPT2 inhibitor – GPT2 alanine aminotransferase inhibition; Recombinant GPT2, coupled pyruvate oxidase/HRP Amplex Red fluorescence; Potency, µM (series often up to 57.7 µM), hits mostly inhibitors; 100,000 tested, 0.25% active; also: nearly all actives have a fitted effect of over 60% in size
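GPT2 10ng/uL, a-KG 250uM, L-Ala 2mM, HEPES pH7.5 + 0.0001% Tween; 30 min RT. Then Amplex mix (PO/HRP/ThPP), 30 min RT dark, fluorescence. AOA 50uM used as positive control.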
NIH3T3 tox – NIH 3T3 cell cytotoxicity. 94,000 tested, 4.3% active. AID 1345082. NIH 3T3 viability, CellTiter-Glo ATP luminescence, 48-72 h. Potency, µM (titrated, usually from 96.7 µM), actives largely listed as inhibitors; also: nearly all actives have a fitted effect of over 55% in size
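Mouse fibroblast NIH 3T3 cells, 400 per well, received compound via pintool and were incubated for 48 or 72 hr prior to CellTiter-Glo ATP luminescence measurement.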
HEK293 tox – HEK 293 cell cytotoxicity; Potency, µM (series often up to 115 µM), hits mostly inhibitors; HEK 293 viability, ATP luminescence (CellTiter-Glo), 48-72 h; AID 1345083; 94,000 tested, 6.6% active; also: nearly all actives have a fitted effect of over 60% in size
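Pintool-delivered compounds were incubated with HEK 293 cells (250 cells/well) at 37 degree Celsius for 48 or 72 hr. ATP-dependent luminescence (CellTiter-Glo) then reported remaining viable cells.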
hNpr1 antagonist – human Npr1 receptor antagonism; 76,000 tested, 1.6% active; P16066; Potency, µM (top dose mostly 46.3 µM), actives largely listed as inhibitors; HEK293 hNpr1 GloSensor cGMP, ANP-stimulated luminescence; calls by dose curve; also: nearly all actives have a fitted effect of over 60% in size
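HEK293 cells stably expressing human Npr1 and cGMP GloSensor pGS-40F, loaded 2 h with 2% GloSensor reagent, given compound 30 min at room temperature. Luminescence read before and 20 min after 0.1 nM hNppA.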
Luciferase inh – Photinus pyralis luciferase inhibition | 76,000 tested, 2.5% active | P08659 | purified P. pyralis luciferase, luminescence, biochemical | Potency, µM (top dose mostly 115 µM), most hits filed as inhibitors; also: nearly all actives have a fitted effect of over 65% in size
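Inhibitors were tested against purified firefly luciferase in a biochemical, low-substrate format (both substrates at 10uM) and luminescence measured with a CCD imager.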
Npr1 antag conf – confirmation of human Npr1 natriuretic peptide receptor antagonists | AID 1347044 | Potency, µM (highest dose often 57.6 µM), most hits filed as inhibitors | HEK293 hNpr1 cGMP GloSensor luminescence, ANP-stimulated | shares compounds with hNpr1 antagonist | 1,400 tested, 76% active; calls by dose curve; also: nearly all actives have a fitted effect of over 70% in size
NPR2 antag – selectivity test of Npr1 antagonists against human Npr2. shares compounds with hNpr1 antagonist. HEK293 hNpr2 GloSensor cGMP luminescence, CNP-stimulated. Potency, µM (highest dose often 57.6 µM), hits mostly inhibitors. 1,400 tested, 67% active. AID 1347046; calls by dose curve; also: nearly all actives have a fitted effect of over 70% in size
Target sequence (P20594 whole entry, looked up): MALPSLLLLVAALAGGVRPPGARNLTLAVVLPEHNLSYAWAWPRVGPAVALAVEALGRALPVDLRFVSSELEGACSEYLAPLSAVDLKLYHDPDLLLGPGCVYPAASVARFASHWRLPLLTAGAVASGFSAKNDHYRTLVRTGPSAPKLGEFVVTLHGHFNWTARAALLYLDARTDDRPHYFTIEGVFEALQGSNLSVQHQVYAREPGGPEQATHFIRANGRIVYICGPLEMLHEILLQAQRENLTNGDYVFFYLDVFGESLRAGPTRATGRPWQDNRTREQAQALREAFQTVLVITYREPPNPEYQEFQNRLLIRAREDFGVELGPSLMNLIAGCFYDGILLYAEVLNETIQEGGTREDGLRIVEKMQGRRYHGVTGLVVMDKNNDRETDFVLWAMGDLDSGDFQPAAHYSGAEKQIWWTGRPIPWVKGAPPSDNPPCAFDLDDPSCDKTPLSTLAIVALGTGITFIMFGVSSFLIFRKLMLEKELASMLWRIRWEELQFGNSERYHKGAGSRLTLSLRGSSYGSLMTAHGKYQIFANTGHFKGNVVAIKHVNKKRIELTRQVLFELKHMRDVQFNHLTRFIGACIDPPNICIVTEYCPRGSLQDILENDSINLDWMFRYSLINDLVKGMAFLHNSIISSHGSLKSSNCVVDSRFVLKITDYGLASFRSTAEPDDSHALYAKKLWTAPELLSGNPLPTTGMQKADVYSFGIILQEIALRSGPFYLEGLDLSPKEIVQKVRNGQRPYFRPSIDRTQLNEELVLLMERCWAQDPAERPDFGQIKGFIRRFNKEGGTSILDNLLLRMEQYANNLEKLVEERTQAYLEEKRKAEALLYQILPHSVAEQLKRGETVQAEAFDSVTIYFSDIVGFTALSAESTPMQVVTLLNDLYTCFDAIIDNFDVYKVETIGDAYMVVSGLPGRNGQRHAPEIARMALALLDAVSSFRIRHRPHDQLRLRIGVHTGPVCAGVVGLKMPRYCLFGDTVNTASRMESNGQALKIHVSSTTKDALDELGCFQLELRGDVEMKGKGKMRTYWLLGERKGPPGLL
FLuc counter – FLuc enzyme inhibition, Npr1 counter-screen; shares compounds with hNpr1 antagonist; purified FLuc enzyme, luminescence, Km substrate; Potency, µM (doses to about 57.6 µM), actives largely listed as inhibitors; 1,400 tested, 0.7% active; AID 1347047
GloSensor ctrl – control cell line activity, Npr1 antagonist counter-screen | shares compounds with hNpr1 antagonist | HEK293 GloSensor cGMP, SNP-stimulated, luminescence | Potency, µM (titrated, usually from 57.6 µM), usual class: inhibitors | 1,400 tested, 69% active | AID 1347051; calls by dose curve; also: nearly all actives have a fitted effect of over 70% in size
Numbers stand for hits; . = inactive; ? = inconclusive; / = no result given. Most compounds without a hit are left out; they make up all but 10% or so of the library. Unless noted, calls follow the shape of the dose curve; as a rule, active = well fitted curve in the direction sought with a large enough effect; inconclusive = small, poorly fitted or top-dose-only effect, or another doubt; inactive = no such curve, though single readings can be large; an effect the other way counts as inactive or inconclusive.

SMILES | GPT2 inhibitor | NIH3T3 tox | HEK293 tox | hNpr1 antagonist | Luciferase inh | Npr1 antag conf | NPR2 antag | FLuc counter | GloSensor ctrl
CCS(=O)(=O)c1ccc2oc([C@H]3CCN(Cc4cccc(Cl)c4)C3)nc2c1 | . | ? | 45µM | ? | . | 35µM | 35µM | . | ?
Cc1ccnn1CC(=O)N1CCOc2c(O)cc(-c3cccc(Cl)c3)cc2C1 | . | ? | ? | . | . | / | / | / | /
Cc1ccc(-c2cc(C(=O)NCCc3ccc(F)cc3)nn3cnnc23)cc1 | . | ? | ? | / | / | / | / | / | /
Cc1ccc(-n2c(C3CCN(C(=O)Cc4ccccc4Cl)CC3)n[nH]c2=O)cc1 | . | ? | . | . | . | / | / | / | /
COc1ccc(CN[C@@H]2C=C[C@@H](c3c(C)nn(-c4cccc(Br)c4)c3C)C2)cc1 | . | ? | ? | . | . | / | / | / | /
O=C(O)c1ccc(CN2Cc3[nH]cnc3C[C@H]2c2nc(-c3ccncc3)no2)cc1 | ? | . | . | . | . | / | / | / | /
O=C1COc2ccc(N3CCCC3)nc2CN1Cc1ccc(C(F)(F)F)cc1 | . | ? | 79µM | ? | . | 40µM | ? | . | ?
Cc1ccc(C(=O)N2CCC(Cc3nc(-c4ccccc4)no3)CC2)cn1 | . | ? | ? | 6.3µM | . | 4.8µM | 5.4µM | . | 4.3µM
Cc1ncnc(N2CCC(CO)(Cc3ccccc3C(F)(F)F)CC2)c1C | . | ? | 40µM | 11µM | . | 24µM | 24µM | . | 19µM
COc1ccc(CC(=O)N2[C@@H](c3ccccc3)[C@@H](C(=O)O)C[C@]23CCCCN(C)C3=O)cc1 | / | ? | . | / | / | / | / | / | /
COCC(=O)N[C@@H]1CN(C(=O)c2ccc(OC)cc2OC)CC[C@@H]1c1nc(C)no1 | . | . | . | / | / | / | / | / | /
N#Cc1cccnc1N1CCC(CO)(Cc2ccccc2C(F)(F)F)CC1 | . | ? | ? | ? | . | 22µM | 17µM | . | .
CNC(=O)[C@H]1C[C@H](Oc2ccccc2)CN1C(=O)c1ccc(OC)c(OC)c1 | . | . | . | . | . | / | / | / | /
CC(C)c1ccc(CC(=O)N2CCCc3ncc(C(=O)N4CCCC[C@@H]4c4ccccc4)cc32)cc1 | . | ? | ? | . | . | / | / | / | /
COc1ccc2ccc(OCc3nc(C(=O)N4CCCC(C(N)=O)C4)co3)cc2c1 (stereo not drawn) | . | ? | ? | 11µM | . | 14µM | 19µM | . | 11µM
O=C(NCCc1ccccc1)N1CCC(Cc2nncn2CC2CC2)CC1 | . | . | . | / | / | / | / | / | /
CC1(c2ccccc2)N(Cc2ccccc2F)C(=O)OC12CCN(C(=O)c1cnccn1)CC2 (stereo not drawn) | . | ? | . | . | . | / | / | / | /
Cc1nn2c(c1-c1ccccc1-c1ccccc1)N(Cc1cccc(O)c1)CCC2 | . | ? | ? | 2.2µM | . | 3.1µM | 5µM | . | 3.5µM
COc1ccc(C(=O)N2CCC(Cc3nc(-c4ccc(F)cc4)no3)CC2)c(OC)n1 | . | ? | ? | 2.8µM | . | 3.4µM | 4.8µM | . | 4.8µM
O=C1COc2ccc(-c3ccccc3)nc2CN1Cc1ccc(F)cc1 | . | ? | ? | . | . | / | / | / | /
Cn1c(CN2CCOC[C@H]2c2ncc(-c3ccc(Cl)cc3)[nH]2)nc2ccccc21 | . | ? | 79µM | 20µM | . | 31µM | 28µM | . | ?
COCCn1c(=O)c(C(=O)N2CCN(C(=O)NC3CCCC3)CC2)nc2cccnc21 | . | . | . | / | / | / | / | / | /
